# Legend:
# Test in all cases: DAPPL (digital affinity profiling via proximity ligation, sequencing); 10 mM Tris-HCl pH 7.5, 50 mM NaCl, 1 mM DTT, 4% glycerol, room temperature, 30 min; GST-TFs on glutathione beads, 16-mer random dsDNA library, 0.1% formaldehyde crosslink after washing; high values mean tight binding
# [1] = biological target: T1, FEV (Homo sapiens, UniProt Q99581 1-238); details: protein: recombinant; tags: N-terminal GST; dsDNA, one strand shown
# T1 sequence: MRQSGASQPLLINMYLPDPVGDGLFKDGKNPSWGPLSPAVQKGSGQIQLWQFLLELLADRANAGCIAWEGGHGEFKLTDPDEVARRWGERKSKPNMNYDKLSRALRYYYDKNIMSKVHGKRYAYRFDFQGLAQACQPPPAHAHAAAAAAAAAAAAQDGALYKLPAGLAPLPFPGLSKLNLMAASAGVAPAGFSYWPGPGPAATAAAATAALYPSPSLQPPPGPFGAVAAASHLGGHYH
# Outline: (§1)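 In yeast, human transcription factors were expressed with a GST fusion, then pulled down on glutathione beads and given DNA barcodes. Pooled with a tag-only sample, they were exposed to 200 nmole of a 16-mer random double-stranded DNA library (Tris/NaCl/DTT/glycerol buffer, room temperature, 30 min), washed, crosslinked with 0.1% formaldehyde, proximity-ligated using BsaI/T4 ligase for 1 h at 37 °C, PCR-amplified and read on an Illumina NextSeq500. Each hexamer's frequency of reads for a factor, divided by the matching frequency for the tag-only sample, gives the binding signal.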
# [2] = biological target: ETV5 (Homo sapiens, UniProt P41161 1-510); details: protein: recombinant; tags: N-terminal GST; dsDNA, one strand shown
# Outline: as §1
# [3] = biological target: HSF1 (Homo sapiens, UniProt Q00613 1-529); details: protein: recombinant; tags: N-terminal GST; chain copies: 3; dsDNA, one strand shown
# Outline: as §1
# [4] = biological target: T2, SPIC (Homo sapiens, UniProt Q8N5J4 1-248); details: protein: recombinant; tags: N-terminal GST; dsDNA, one strand shown
# T2 sequence: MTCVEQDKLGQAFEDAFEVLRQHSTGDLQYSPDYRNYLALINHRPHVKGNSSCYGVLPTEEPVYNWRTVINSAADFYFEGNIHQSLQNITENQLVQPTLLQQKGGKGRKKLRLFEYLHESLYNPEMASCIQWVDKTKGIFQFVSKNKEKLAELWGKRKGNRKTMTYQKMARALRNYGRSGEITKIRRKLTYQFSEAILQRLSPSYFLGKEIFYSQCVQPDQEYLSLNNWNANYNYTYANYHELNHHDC
# Outline: as §1
# [5] = biological target: ELF4 (Homo sapiens, UniProt Q99607 1-663); details: protein: recombinant; tags: N-terminal GST; dsDNA, one strand shown
# Outline: as §1
# [6] = biological target: T3, ELK4 (Homo sapiens, UniProt P28324-2 1-405); details: protein: recombinant; tags: N-terminal GST; dsDNA, one strand shown
# T3 sequence: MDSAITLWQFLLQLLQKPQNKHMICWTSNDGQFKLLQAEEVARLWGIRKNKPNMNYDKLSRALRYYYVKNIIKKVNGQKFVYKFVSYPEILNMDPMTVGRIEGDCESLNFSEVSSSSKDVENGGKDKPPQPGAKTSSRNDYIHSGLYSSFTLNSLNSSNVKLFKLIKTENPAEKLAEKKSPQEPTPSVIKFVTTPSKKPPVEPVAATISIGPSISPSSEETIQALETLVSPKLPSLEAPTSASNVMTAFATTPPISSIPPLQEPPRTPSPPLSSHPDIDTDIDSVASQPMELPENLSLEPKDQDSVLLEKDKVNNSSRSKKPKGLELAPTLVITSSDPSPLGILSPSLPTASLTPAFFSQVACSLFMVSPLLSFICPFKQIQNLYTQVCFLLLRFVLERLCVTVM
# Outline: as §1
# [7] = biological target: T4, ETV2 (Homo sapiens, UniProt O00321 1-342); details: protein: recombinant; tags: N-terminal GST; dsDNA, one strand shown
# T4 sequence: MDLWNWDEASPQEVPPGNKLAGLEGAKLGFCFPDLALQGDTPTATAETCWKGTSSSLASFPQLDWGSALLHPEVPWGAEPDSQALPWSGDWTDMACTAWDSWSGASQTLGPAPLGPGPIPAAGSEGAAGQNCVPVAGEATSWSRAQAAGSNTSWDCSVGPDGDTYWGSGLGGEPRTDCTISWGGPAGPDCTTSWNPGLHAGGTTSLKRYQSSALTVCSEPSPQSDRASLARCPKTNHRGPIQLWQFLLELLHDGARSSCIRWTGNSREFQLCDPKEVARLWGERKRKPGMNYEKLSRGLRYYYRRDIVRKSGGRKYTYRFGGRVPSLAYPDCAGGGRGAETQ
# Outline: as §1
# [8] = biological target: T5, ELF3 (Homo sapiens, UniProt P78545 1-371); details: protein: recombinant; tags: N-terminal GST; dsDNA, one strand shown
# T5 sequence: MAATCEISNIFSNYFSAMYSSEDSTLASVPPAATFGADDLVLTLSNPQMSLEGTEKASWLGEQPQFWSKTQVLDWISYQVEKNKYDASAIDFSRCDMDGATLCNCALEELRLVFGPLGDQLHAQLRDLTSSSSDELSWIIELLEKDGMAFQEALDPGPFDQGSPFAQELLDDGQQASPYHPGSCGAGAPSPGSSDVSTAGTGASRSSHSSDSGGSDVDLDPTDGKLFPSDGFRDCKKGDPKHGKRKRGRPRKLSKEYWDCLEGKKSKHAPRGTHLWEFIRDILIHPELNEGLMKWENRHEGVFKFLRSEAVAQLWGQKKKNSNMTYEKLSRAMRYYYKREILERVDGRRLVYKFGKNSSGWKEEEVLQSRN
# Outline: as §1
# [9] = biological target: CRX (Homo sapiens, UniProt O43186 1-299); details: protein: recombinant; tags: N-terminal GST; dsDNA, one strand shown
# Outline: as §1
# CRX, sequence (O43186 whole entry): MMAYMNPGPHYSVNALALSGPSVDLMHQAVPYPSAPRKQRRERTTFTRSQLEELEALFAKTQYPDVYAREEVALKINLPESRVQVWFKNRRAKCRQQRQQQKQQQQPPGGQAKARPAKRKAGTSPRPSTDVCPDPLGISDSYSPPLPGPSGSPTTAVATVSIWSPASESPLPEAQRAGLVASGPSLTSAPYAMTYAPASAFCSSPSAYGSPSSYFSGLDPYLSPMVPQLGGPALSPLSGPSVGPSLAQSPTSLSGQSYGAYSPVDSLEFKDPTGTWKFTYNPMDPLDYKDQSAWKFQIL
# ETV5, sequence (P41161 whole entry): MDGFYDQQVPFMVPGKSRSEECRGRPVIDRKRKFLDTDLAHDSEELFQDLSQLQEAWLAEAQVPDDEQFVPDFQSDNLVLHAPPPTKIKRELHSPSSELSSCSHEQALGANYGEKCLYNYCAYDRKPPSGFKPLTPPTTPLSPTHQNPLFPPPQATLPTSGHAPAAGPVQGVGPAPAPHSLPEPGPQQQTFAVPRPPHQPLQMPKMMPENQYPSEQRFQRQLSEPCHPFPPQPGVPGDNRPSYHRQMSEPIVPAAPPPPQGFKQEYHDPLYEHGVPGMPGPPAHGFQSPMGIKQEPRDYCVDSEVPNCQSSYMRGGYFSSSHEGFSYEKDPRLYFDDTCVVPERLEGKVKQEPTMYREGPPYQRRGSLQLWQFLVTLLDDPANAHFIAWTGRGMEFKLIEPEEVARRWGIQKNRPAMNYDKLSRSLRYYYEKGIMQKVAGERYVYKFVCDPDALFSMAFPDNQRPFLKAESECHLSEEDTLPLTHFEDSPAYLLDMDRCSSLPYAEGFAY
# ELF4, sequence (Q99607 whole entry): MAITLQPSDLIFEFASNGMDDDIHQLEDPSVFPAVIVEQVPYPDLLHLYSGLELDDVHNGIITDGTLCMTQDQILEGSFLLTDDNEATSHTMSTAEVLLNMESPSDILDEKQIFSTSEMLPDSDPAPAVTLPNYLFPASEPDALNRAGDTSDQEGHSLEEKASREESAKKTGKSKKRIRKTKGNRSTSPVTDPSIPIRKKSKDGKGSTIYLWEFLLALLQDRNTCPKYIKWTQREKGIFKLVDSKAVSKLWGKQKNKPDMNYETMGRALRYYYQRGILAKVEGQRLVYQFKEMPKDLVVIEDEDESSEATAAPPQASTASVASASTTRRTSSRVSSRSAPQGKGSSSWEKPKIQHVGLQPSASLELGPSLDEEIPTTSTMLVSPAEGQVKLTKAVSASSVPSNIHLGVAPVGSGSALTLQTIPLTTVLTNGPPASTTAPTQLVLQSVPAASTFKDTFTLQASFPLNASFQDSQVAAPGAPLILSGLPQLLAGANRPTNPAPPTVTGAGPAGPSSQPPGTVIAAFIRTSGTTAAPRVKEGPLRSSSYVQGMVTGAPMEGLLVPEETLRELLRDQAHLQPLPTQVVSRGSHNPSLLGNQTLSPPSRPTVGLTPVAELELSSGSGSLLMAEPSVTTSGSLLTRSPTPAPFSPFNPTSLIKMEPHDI
# HSF1, sequence (Q00613 whole entry): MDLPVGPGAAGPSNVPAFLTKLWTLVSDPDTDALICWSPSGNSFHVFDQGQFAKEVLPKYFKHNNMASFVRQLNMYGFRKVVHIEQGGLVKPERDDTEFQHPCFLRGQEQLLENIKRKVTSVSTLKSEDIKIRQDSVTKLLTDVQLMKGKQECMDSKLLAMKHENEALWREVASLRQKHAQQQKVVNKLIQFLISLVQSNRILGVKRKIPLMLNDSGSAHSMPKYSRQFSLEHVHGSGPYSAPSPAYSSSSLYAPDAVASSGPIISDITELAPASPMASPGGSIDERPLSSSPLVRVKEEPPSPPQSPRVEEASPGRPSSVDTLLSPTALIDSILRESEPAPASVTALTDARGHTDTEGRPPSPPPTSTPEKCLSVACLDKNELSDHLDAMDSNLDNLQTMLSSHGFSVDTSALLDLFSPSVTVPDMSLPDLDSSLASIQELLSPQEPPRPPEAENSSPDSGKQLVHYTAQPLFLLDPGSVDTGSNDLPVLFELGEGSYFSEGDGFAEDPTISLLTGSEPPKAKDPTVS
sequence,measurement,setting,value
GATTAT,binding signal,[1],"1.01 fold enrichment (6-mer frequency, TF over GST control)"
same,binding signal,[2],"1.03 fold enrichment (6-mer frequency, TF over GST control)"
same,binding signal,[3],"2.66 fold enrichment (6-mer frequency, TF over GST control)"
same,binding signal,[4],"1.09 fold enrichment (6-mer frequency, TF over GST control)"
same,binding signal,[5],"1.14 fold enrichment (6-mer frequency, TF over GST control)"
same,binding signal,[6],"1.06 fold enrichment (6-mer frequency, TF over GST control)"
same,binding signal,[7],"1.07 fold enrichment (6-mer frequency, TF over GST control)"
same,binding signal,[8],"1.16 fold enrichment (6-mer frequency, TF over GST control)"
same,binding signal,[9],"4.27 fold enrichment (6-mer frequency, TF over GST control)"
